# Reference: PubChem BioAssay (NCI)
# Where “and” joins values, the source holds several entries; their conditions need not be identical. Equal values may be shown once. The panel holds about 79,000 compounds, 15% with a hit somewhere; the sample as a whole holds those more often. A structure can be active in one record and inactive in another. Calls of active or inactive are those of the source. Rule as the data show it: active = growth inhibition above about 70%; inactive = the rest.
# Experiments:
# [1] = NCI Yeast Anticancer Drug Screen. Data for the wt1 strain (AID 149);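 also: 0% = growth of vehicle-treated wt1 cultures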; settings: S. cerevisiae wt1 strain (SPY 50644) growth inhibition, stronger effect = higher value
# Outline: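 Compounds are added to wt1 yeast cultures. Growth is then measured. Inhibition is expressed relative to vehicle-treated controls.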
# [2] = NCI Yeast Anticancer Drug Screen. Data for the rad50EPP+ strain (AID 151);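 also: 0% = growth of vehicle-treated control cultures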; settings: S. cerevisiae rad50 mutant strain, stronger effect = higher value
# Outline: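 Compounds were applied to the rad50EPP+ yeast strain, which bears a defined DNA repair alteration, and growth inhibition was determined relative to vehicle-treated cultures.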
# [3] = NCI Yeast Anticancer Drug Screen. Data for the mgt1 strain (AID 153); settings: S. cerevisiae mgt1 mutant growth inhibition, stronger effect = higher value
# Outline: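 Strain: mgt1 yeast, one of a set carrying defined DNA damage repair or cell cycle control alterations. Compound-treated growth compared with vehicle.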
# [4] = NCI Yeast Anticancer Drug Screen. Data for the rad50 strain (AID 155);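 also: 0% = growth of vehicle-only cultures of the same strain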; settings: S. cerevisiae rad50 strain growth inhibition, stronger effect = higher value
# Outline: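 Inhibition values express reduced yeast growth in compound-treated cultures relative to vehicle-treated controls.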
# [5] = NCI Yeast Anticancer Drug Screen. Data for the mec2-1 strain (AID 157); settings: S. cerevisiae mec2-1 strain, stronger effect = higher value
# Outline: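 Strain: mec2-1 (DNA repair/cell cycle alteration). Compound exposure, then growth measured; inhibition expressed relative to vehicle.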
# [6] = NCI Yeast Anticancer Drug Screen. Data for the rad14 strain (AID 159);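 also: 0% = growth of vehicle-treated control cultures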; settings: S. cerevisiae rad14 strain growth inhibition, stronger effect = higher value
# Outline: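 A mutant yeast strain defective in DNA damage repair is treated with compound; inhibition of its growth is scored against untreated, vehicle-exposed cultures.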
# [7] = NCI Yeast Anticancer Drug Screen. Data for the sgs1 mgt1 strain (AID 161);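 also: 0% = growth of cultures given vehicle only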; settings: S. cerevisiae sgs1 mgt1 strain, stronger effect = higher value
# Outline: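 Read-out: growth inhibition vs vehicle controls. Cells: mutant yeast strain deficient in DNA damage repair.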
# [8] = NCI Yeast Anticancer Drug Screen. Data for the CLN2oe strain (AID 163);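 also: 0% = growth of vehicle-only control cultures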; settings: S. cerevisiae CLN2oe strain, stronger effect = higher value
# Outline: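 Growth of a genetically modified yeast strain is measured after compound exposure and compared with cultures given vehicle alone.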
# [9] = NCI Yeast Anticancer Drug Screen. Data for the cln2 rad14 strain (AID 165);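 also: 0% = growth equal to vehicle treated cultures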; settings: S. cerevisiae cln2 rad14 strain, stronger effect = higher value
# Outline: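 Compounds are applied to the cln2 rad14 yeast strain, and growth is then compared with that of vehicle-treated cultures to give inhibition.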
# [10] = NCI Yeast Anticancer Drug Screen. Data for the bub3 strain (AID 167); settings: S. cerevisiae bub3 mutant strain, stronger effect = higher value
# Outline: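 Steps: expose the mutant yeast strain to compound; grow alongside vehicle-treated cultures; measure growth; express inhibition against the vehicle cultures.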
# [11] = NCI Yeast Anticancer Drug Screen. Data for the wt2 strain (AID 169);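 also: 0% = growth of vehicle-treated yeast cultures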; settings: S. cerevisiae wt2 strain growth inhibition, stronger effect = higher value
# Outline: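 This strain belongs to a panel of yeast strains with defined genetic alterations in DNA damage repair or cell cycle control. Compounds are applied, and growth inhibition is measured against vehicle-treated cultures.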
# [12] = NCI Yeast Anticancer Drug Screen. Data for the sgs1 strain (AID 173);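 also: 0% = growth of vehicle-only control cultures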; settings: S. cerevisiae sgs1 mutant, stronger effect = higher value
# Outline: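 Growth of a yeast strain bearing a defined genetic alteration is measured after compound treatment. Inhibition is expressed relative to vehicle-only controls.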
# [13] = NCI Yeast Anticancer Drug Screen. Data for the mlh1 rad18 strain (AID 175); settings: S. cerevisiae mlh1 rad18 strain growth inhibition, stronger effect = higher value
# Outline: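 Read-out is yeast growth inhibition, calculated against vehicle-only controls. The compound was applied to a strain engineered with DNA damage repair alterations.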
# [14] = NCI Yeast Anticancer Drug Screen. Data for the rad18 strain (AID 177); settings: S. cerevisiae rad18 mutant growth inhibition, stronger effect = higher value
# Outline: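 Growth of the mutant yeast strain after compound exposure, normalised to vehicle-only cultures.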
# [15] = NCI Yeast Anticancer Drug Screen. Data for the mlh1 strain (AID 171);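 also: 0% = growth of vehicle-treated control cultures of the same strain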; settings: S. cerevisiae mlh1 strain growth inhibition, stronger effect = higher value
# Outline: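 Growth of the mutant yeast strain after compound exposure, expressed as inhibition relative to vehicle-only controls.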
# [16] = at 5.0 µM (retest, dose inferred, filed as 0.5)
# [17] = at 50.0 µM (retest, dose inferred, filed as 5.0)
smiles,measurement,setting,value
COc1ccc(OC)c(/C=C/[N+](=O)[O-])c1,growth inhibition,[1]; at 1.2 µM,-6% (inactive)
same,growth inhibition,[1]; at 3.7 µM,-7% (inactive)
same,growth inhibition,[1]; at 11.0 µM,-9% (inactive)
same,growth inhibition,[1]; at 33.0 µM,7% (inactive)
same,growth inhibition,[1]; at 100.0 µM,71% (active)
same,growth inhibition,[2]; at 1.2 µM,29% (inactive)
same,growth inhibition,[2]; at 3.7 µM,59% (inactive)
same,growth inhibition,[2]; at 11.0 µM,74% (active)
same,growth inhibition,[2]; at 33.0 µM,86% (active)
same,growth inhibition,[2]; at 100.0 µM,99% (active)
same,growth inhibition,[3]; at 1.2 µM,0% (inactive)
same,growth inhibition,[3]; at 3.7 µM,-2% (inactive)
same,growth inhibition,[3]; at 11.0 µM,2% (inactive)
same,growth inhibition,[3]; at 33.0 µM,23% (inactive)
same,growth inhibition,[3]; at 100.0 µM,100% (active)
same,growth inhibition,[4]; at 1.2 µM,11% (inactive)
same,growth inhibition,[4]; at 3.7 µM,21% (inactive)
same,growth inhibition,[4]; [16],-83% (inactive) and 19% (inactive)
same,growth inhibition,[4]; at 11.0 µM,48% (inactive)
same,growth inhibition,[4]; at 33.0 µM,86% (active)
same,growth inhibition,[4]; [17],86% (active) and 95% (active)
same,growth inhibition,[4]; at 50.0 µM,99.4% (active)
same,growth inhibition,[4]; at 100.0 µM,99% (active)
same,growth inhibition,[5]; at 1.2 µM,1% (inactive)
same,growth inhibition,[5]; at 3.7 µM,2% (inactive)
same,growth inhibition,[5]; [16],-46% (inactive) and 9% (inactive)
same,growth inhibition,[5]; at 11.0 µM,7% (inactive)
same,growth inhibition,[5]; at 33.0 µM,30% (inactive)
same,growth inhibition,[5]; [17],-38% (inactive) and 97% (active)
same,growth inhibition,[5]; at 50.0 µM,99.7% (active) and 98.8% (active)
same,growth inhibition,[5]; at 100.0 µM,99% (active)
same,growth inhibition,[6]; at 1.2 µM,5% (inactive)
same,growth inhibition,[6]; at 3.7 µM,7% (inactive)
same,growth inhibition,[6]; at 11.0 µM,15% (inactive)
same,growth inhibition,[6]; at 33.0 µM,39% (inactive)
same,growth inhibition,[6]; at 100.0 µM,100% (active)
same,growth inhibition,[7]; [16],-53% (inactive) and 12% (inactive)
same,growth inhibition,[7]; [17],1% (inactive) and 64% (inactive)
same,growth inhibition,[7]; at 50.0 µM,91.3% (active) and 99% (active)
same,growth inhibition,[8]; at 1.2 µM,6% (inactive)
same,growth inhibition,[8]; at 3.7 µM,9% (inactive)
same,growth inhibition,[8]; at 11.0 µM,13% (inactive)
same,growth inhibition,[8]; at 33.0 µM,37% (inactive)
same,growth inhibition,[8]; at 100.0 µM,95% (active)
same,growth inhibition,[9]; [16],-60% (inactive) and 2% (inactive)
same,growth inhibition,[9]; [17],-45% (inactive) and 76% (active)
same,growth inhibition,[9]; at 50.0 µM,98.8% (active) and 98.4% (active)
same,growth inhibition,[10]; at 1.2 µM,0% (inactive)
same,growth inhibition,[10]; at 3.7 µM,6% (inactive)
same,growth inhibition,[10]; [16],-57% (inactive) and 35% (inactive)
same,growth inhibition,[10]; at 11.0 µM,13% (inactive)
same,growth inhibition,[10]; at 33.0 µM,25% (inactive)
same,growth inhibition,[10]; [17],-33% (inactive) and 79% (active)
same,growth inhibition,[10]; at 50.0 µM,99% (active)
same,growth inhibition,[10]; at 100.0 µM,99% (active)
same,growth inhibition,[11]; at 1.2 µM,0% (inactive)
same,growth inhibition,[11]; at 3.7 µM,-1% (inactive)
same,growth inhibition,[11]; at 11.0 µM,-2% (inactive)
same,growth inhibition,[11]; at 33.0 µM,15% (inactive)
same,growth inhibition,[11]; at 100.0 µM,85% (active)
same,growth inhibition,[12]; at 1.2 µM,-1% (inactive)
same,growth inhibition,[12]; at 3.7 µM,18% (inactive)
same,growth inhibition,[12]; at 11.0 µM,29% (inactive)
same,growth inhibition,[12]; at 33.0 µM,54% (inactive)
same,growth inhibition,[12]; at 100.0 µM,100% (active)
same,growth inhibition,[13]; [16],-114% (inactive) and 37% (inactive)
same,growth inhibition,[13]; [17],-53% (inactive) and 95% (active)
same,growth inhibition,[13]; at 50.0 µM,97.9% (active) and 99.5% (active)
same,growth inhibition,[14]; at 1.2 µM,5% (inactive)
same,growth inhibition,[14]; at 3.7 µM,13% (inactive)
same,growth inhibition,[14]; at 11.0 µM,20% (inactive)
same,growth inhibition,[14]; at 33.0 µM,49% (inactive)
same,growth inhibition,[14]; at 100.0 µM,96% (active)
O=C1OC2C(O1)C1(Cl)C(Cl)=C(Cl)C2(Cl)C1(Cl)Cl (stereo unspecified),growth inhibition,[1]; at 1.2 µM,-4% (inactive)
same,growth inhibition,[1]; at 3.7 µM,-3% (inactive)
same,growth inhibition,[1]; at 11.0 µM,-3% (inactive)
same,growth inhibition,[1]; at 33.0 µM,-7% (inactive)
same,growth inhibition,[1]; at 100.0 µM,-7% (inactive)
same,growth inhibition,[2]; at 1.2 µM,-1% (inactive)
same,growth inhibition,[2]; at 3.7 µM,0% (inactive)
same,growth inhibition,[2]; at 11.0 µM,0% (inactive)
same,growth inhibition,[2]; at 33.0 µM,-3% (inactive)
same,growth inhibition,[2]; at 100.0 µM,-2% (inactive)
same,growth inhibition,[3]; at 1.2 µM,-4% (inactive)
same,growth inhibition,[3]; at 3.7 µM,-3% (inactive)
same,growth inhibition,[3]; at 11.0 µM,-3% (inactive)
same,growth inhibition,[3]; at 33.0 µM,-6% (inactive)
same,growth inhibition,[3]; at 100.0 µM,-3% (inactive)
same,growth inhibition,[4]; at 1.2 µM,-2% (inactive)
same,growth inhibition,[4]; at 3.7 µM,-3% (inactive)
same,growth inhibition,[4]; [16],2% (inactive)
same,growth inhibition,[4]; at 11.0 µM,-2% (inactive)
same,growth inhibition,[4]; at 33.0 µM,-3% (inactive)
same,growth inhibition,[4]; [17],41% (inactive)
same,growth inhibition,[4]; at 50.0 µM,85.2% (active)
same,growth inhibition,[4]; at 100.0 µM,-1% (inactive)
same,growth inhibition,[5]; at 1.2 µM,-4% (inactive)
same,growth inhibition,[5]; at 3.7 µM,-4% (inactive)
same,growth inhibition,[5]; [16],3% (inactive)
same,growth inhibition,[5]; at 11.0 µM,-3% (inactive)
same,growth inhibition,[5]; at 33.0 µM,-3% (inactive)
same,growth inhibition,[5]; [17],90% (active)
same,growth inhibition,[5]; at 50.0 µM,87.8% (active)
same,growth inhibition,[5]; at 100.0 µM,-3% (inactive)
same,growth inhibition,[6]; at 1.2 µM,-4% (inactive)
same,growth inhibition,[6]; at 3.7 µM,-6% (inactive)
same,growth inhibition,[6]; at 11.0 µM,-3% (inactive)
same,growth inhibition,[6]; at 33.0 µM,-7% (inactive)
same,growth inhibition,[6]; at 100.0 µM,-1% (inactive)
same,growth inhibition,[7]; [16],3% (inactive)
same,growth inhibition,[7]; [17],74% (active)
same,growth inhibition,[7]; at 50.0 µM,87.2% (active)
same,growth inhibition,[8]; at 1.2 µM,-4% (inactive)
same,growth inhibition,[8]; at 3.7 µM,-5% (inactive)
same,growth inhibition,[8]; at 11.0 µM,-6% (inactive)
same,growth inhibition,[8]; at 33.0 µM,-12% (inactive)
same,growth inhibition,[8]; at 100.0 µM,-7% (inactive)
same,growth inhibition,[9]; [16],1% (inactive)
same,growth inhibition,[9]; [17],61% (inactive)
same,growth inhibition,[9]; at 50.0 µM,78.5% (active)
same,growth inhibition,[10]; at 1.2 µM,-6% (inactive)
same,growth inhibition,[10]; at 3.7 µM,-4% (inactive)
same,growth inhibition,[10]; [16],0% (inactive)
same,growth inhibition,[10]; at 11.0 µM,-9% (inactive)
same,growth inhibition,[10]; at 33.0 µM,-10% (inactive)
same,growth inhibition,[10]; [17],75% (active)
same,growth inhibition,[10]; at 50.0 µM,98% (active)
same,growth inhibition,[10]; at 100.0 µM,-19% (inactive)
same,growth inhibition,[11]; at 1.2 µM,-13% (inactive)
same,growth inhibition,[11]; at 3.7 µM,-5% (inactive)
same,growth inhibition,[11]; at 11.0 µM,-6% (inactive)
same,growth inhibition,[11]; at 33.0 µM,-7% (inactive)
same,growth inhibition,[11]; at 100.0 µM,-7% (inactive)
same,growth inhibition,[15]; at 1.2 µM,-1% (inactive)
same,growth inhibition,[15]; at 3.7 µM,0% (inactive)
same,growth inhibition,[15]; at 11.0 µM,2% (inactive)
same,growth inhibition,[15]; at 33.0 µM,1% (inactive)
same,growth inhibition,[15]; at 100.0 µM,2% (inactive)
same,growth inhibition,[12]; at 1.2 µM,-1% (inactive)
same,growth inhibition,[12]; at 3.7 µM,0% (inactive)
same,growth inhibition,[12]; at 11.0 µM,0% (inactive)
same,growth inhibition,[12]; at 33.0 µM,0% (inactive)
same,growth inhibition,[12]; at 100.0 µM,1% (inactive)
same,growth inhibition,[13]; [16],7% (inactive)
same,growth inhibition,[13]; [17],90% (active)
same,growth inhibition,[13]; at 50.0 µM,74.2% (active)
same,growth inhibition,[14]; at 1.2 µM,-4% (inactive)
same,growth inhibition,[14]; at 3.7 µM,0% (inactive)
same,growth inhibition,[14]; at 11.0 µM,-1% (inactive)
same,growth inhibition,[14]; at 33.0 µM,-2% (inactive)
same,growth inhibition,[14]; at 100.0 µM,2% (inactive)
